# From PubChem BioAssay
# Activity calls are given as the source filed them.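 How the source made its calls, unless noted: active means NADPH fluorescence slope more negative than the mean of all samples by about 3 SD, 99.7% confidence; inactive means the rest.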
# Key:
# [1] = inhibitors of TNFa-induced NFkB p65 translocation, primary screen, imaging, HUVEC, MLSMR starter and 10KST1 sets (AID 438;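 active means inhibition above 20% together with a positive visual image hit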;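 further: compound added about 3h40 before a 20 min TNFalpha stimulation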;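 on inhibition: signal is the nuclear over cytoplasmic p65 intensity ratio per well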); settings: HUVEC TNFa-induced p65 nuclear translocation; cell count: measured here: nuclei count (cytotoxicity indicator), at 2.08 µM; inhibition: at 2 µM, stronger effect = higher value, 0% TNFa-plus-vehicle, 100% no-TNFa wells
# [2] = reduction of polyQ htt aggregates in cells – imaging, exon1htt(103Q)mCFP cells, high-content imaging, primary screen (AID 483;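 active means visual image review flags a hit and inhibition of aggregation exceeds 20%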;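 further: compound exposure lasted 3 days before fixation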;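 on nuclei count: percent of the per-plate median nuclei count of sample wells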); settings: exon1htt(103Q)mCFP cell line, aggregate imaging, at 2 µM; inhibition of aggregation: stronger effect = higher value; nuclei count: measured here: cell count, toxicity
# [3] = endothelial E-selectin expression blockers – imaging, HUVEC, immunofluorescence, MLSMR starter and 10KST1 sets, primary screen (AID 487;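 active means visually confirmed hit in the image check and inhibition above 20%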;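 on inhibition: signal is fraction of cell area covered by stained E-selectin grains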;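 on nuclei count: 100% = median nuclei count of all wells on the same plate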); settings: HUVEC TNFalpha-induced E-selectin immunofluorescence imaging, at 2 µM; inhibition: stronger effect = higher value; nuclei count: measured here: cell number, toxicity
# [4] = molecular target: Voltage-gated potassium channel subunit beta-2 (Rattus norvegicus) (UniProt P62483); assay: inhibitors of rat Kvbeta2 reductase activity – biochemical, NADPH fluorescence, primary screen (AID 622;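 active means fluorescence slope higher than the sample average by over 3 SD, cut at about -0.22 in these data, passing the limit was not always enough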;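 further: slope of raw intensity against log time taken from 70 to 1610 s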); settings: recombinant KvBeta, 4-cyanobenzaldehyde reduction, at 10 µM, stronger effect = higher value
# [5] = molecular target: Voltage-gated potassium channel subunit beta-2 (Rattus norvegicus) (UniProt P62483); assay: enhancers of rat Kvbeta2 NADPH turnover – biochemical, NADPH fluorescence, primary screen (AID 623); settings: Recombinant KvBeta, NADPH fluorescence decrease slope, 10 min; at 10 µM; stronger effect = lower value;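 further: fluorescence intensity change per second fitted from 20 to 320 s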
# [6] = molecular target: Alpha-2C adrenergic receptor (Homo sapiens) (UniProt P18825); assay: compounds altering alpha2C-coupled GIRK flux – cell-based, HEK293 alpha2C/GIRK1/2, thallium flux, primary screen (AID 624;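 active means fluorescence slope after compound addition differing from the mean of all screened samples at 99.7% confidence, in either direction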;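 further: slope of fluorescence ratio to pre-addition baseline per second over 15 to 24 s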); settings: thallium flux BTC fluorescence, at 10 µM, actives lie on both sides
# [7] = blockers of RIG-like receptor reporter activation – cell-based, Sendai virus stimulus, luciferase, 10K MLSCN set, TLR/RLR signaling modifier project, primary screen (AID 602276;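 active means inhibition at or above 50% at 10 µM; inactive means inhibition below 50%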;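 further: firefly luciferase from ISG56 promoter only with Renilla not read in this screen; 0% = Sendai virus plus DMSO and 100% = medium plus DMSO without virus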); settings: HEK293 RL24 IRF3 luciferase reporter, at 10 µM, stronger effect = higher value
# [8] = TLR3 IRF3 reporter activation blockers – cell-based, poly I:C stimulus, luciferase, 10K MLSCN set, primary screen (AID 602277;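 active means inhibition of the reporter signal at or above 50%; inactive means inhibition below 50%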); settings: HEK293-TLR3 RL24 IRF3 luciferase reporter, at 10 µM, stronger effect = higher value
# Chain of Alpha-2C adrenergic receptor (Homo sapiens) (P18825 whole entry, looked up): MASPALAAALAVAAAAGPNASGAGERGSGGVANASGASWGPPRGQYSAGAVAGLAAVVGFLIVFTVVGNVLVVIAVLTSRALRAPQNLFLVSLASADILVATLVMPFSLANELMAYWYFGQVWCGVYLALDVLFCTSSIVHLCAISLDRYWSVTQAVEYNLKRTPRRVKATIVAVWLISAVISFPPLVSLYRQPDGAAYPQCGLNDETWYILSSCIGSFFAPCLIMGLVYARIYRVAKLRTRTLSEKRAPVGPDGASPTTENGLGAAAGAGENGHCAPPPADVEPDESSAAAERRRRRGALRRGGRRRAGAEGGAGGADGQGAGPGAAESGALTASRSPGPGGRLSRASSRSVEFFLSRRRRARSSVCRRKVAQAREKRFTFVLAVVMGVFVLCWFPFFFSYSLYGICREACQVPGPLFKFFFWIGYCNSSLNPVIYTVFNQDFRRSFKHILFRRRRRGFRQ
# Chain of Voltage-gated potassium channel subunit beta-2 (Rattus norvegicus) (P62483 whole entry, looked up): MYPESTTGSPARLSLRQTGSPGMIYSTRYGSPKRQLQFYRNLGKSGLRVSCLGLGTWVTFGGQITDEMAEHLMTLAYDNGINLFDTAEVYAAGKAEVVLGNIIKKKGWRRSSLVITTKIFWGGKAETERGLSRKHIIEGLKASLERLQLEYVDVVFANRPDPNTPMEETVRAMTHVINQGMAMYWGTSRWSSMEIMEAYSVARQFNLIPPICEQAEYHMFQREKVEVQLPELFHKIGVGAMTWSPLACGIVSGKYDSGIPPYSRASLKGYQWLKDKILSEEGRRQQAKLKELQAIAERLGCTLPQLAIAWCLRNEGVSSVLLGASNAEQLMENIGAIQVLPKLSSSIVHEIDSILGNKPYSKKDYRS
Compound,cell count [1],inhibition [1],inhibition of aggregation [2],nuclei count [2] [%],inhibition [3],nuclei count [3] [%],fluorescence slope [4],NADPH fluorescence slope [5],slope [6],inhibition [7],inhibition [8]
COCCNC(=O)C(c1ccc(C)o1)N(Cc1ccc(OC)cc1)C(=O)Cn1nnc2ccccc21 (centres undefined),249,7% (inactive),-3.6% (inactive),93.1,25.3% (inactive),82.9,-0.648 (inactive),-1.9e-05 (inactive),0.00364 (inactive),10.1% (inactive),6.31% (inactive)
CCCN1C2CCCC1CC(NC(=O)Nc1cccc(C(C)=O)c1)C2 (centres undefined),418,-10.3% (inactive),-17% (inactive),97,-138% (inactive),180,-0.637 (inactive),1.7e-05 (inactive),0.00567 (inactive),23.1% (inactive),37.8% (inactive)
Cc1cccc(C)c1OCc1nnc(SCC(=O)Nc2ccccc2F)o1,592,-12% (inactive),21.8% (inactive),67.2,4% (inactive),109,-0.558 (inactive),-3e-05 (inactive),0.00659 (inactive),16.4% (inactive),25.4% (inactive)
CCn1nc(C)c(NC(=O)c2cc(Br)ccc2Cl)c1C,497,-5.8% (inactive),-21.4% (inactive),111,-17.6% (inactive),115,-0.445 (inactive),-0.000104 (inactive),0.00617 (inactive),14.4% (inactive),25% (inactive)
Cc1occc1-c1nc(-c2ccncc2)no1,706,7.3% (inactive),6% (inactive),95.3,-46.6% (inactive),126,-0.523 (inactive),1.8e-05 (inactive),0.00583 (inactive),-46.9% (inactive),-90.8% (inactive)
COc1ccc(Cl)cc1S(=O)(=O)n1cnc2ccccc21,725,-4.8% (inactive),-5.8% (inactive),92.3,-42.3% (inactive),104,-0.403 (inactive),9.7e-06 (inactive),0.00504 (inactive),19.3% (inactive),31.3% (inactive)
COCCNC(=O)CN1C(=O)CSc2ncccc21,673,-6.7% (inactive),-43.1% (inactive),115,-62.1% (inactive),117,-0.413 (inactive),-1.6e-05 (inactive),0.00576 (inactive),11.1% (inactive),28.9% (inactive)
O=C(NCCC1=CCCCC1)N[C@@H](Cc1ccccc1)C(=O)O,377,-3.9% (inactive),-1.8% (inactive),108,-24.3% (inactive),115,-0.447 (inactive),-0.000113 (active),0.00549 (inactive),-1.48% (inactive),0.553% (inactive)
Cc1nnc(SCc2cc(=O)[nH]c(N3CCCCC3)n2)s1,639,5% (inactive),0.6% (inactive),96.3,14.7% (inactive),107,-0.592 (inactive),-3.2e-05 (inactive),0.00759 (inactive),13.1% (inactive),19.7% (inactive)
Cc1c(Cl)cccc1N1C(=O)c2ccccc2C1=O,275,7.5% (inactive),-0.9% (inactive),90.5,16.9% (inactive),93.5,-0.502 (inactive),-3.6e-05 (inactive),0.00611 (inactive),-1.09% (inactive),15.5% (inactive)
COc1ccc(NC(=O)CN(c2ccc(C(C)C)cc2)S(=O)(=O)c2c(C)noc2C)cc1OC,787,3.4% (inactive),-119% (inactive),123,-24.6% (inactive),108,-0.617 (inactive),2e-05 (inactive),0.00605 (inactive),18.3% (inactive),41.9% (inactive)
O=C(Nc1ccc(Cl)cn1)c1cccnc1,340,-8% (inactive),2.7% (inactive),107,-1.5% (inactive),102,-0.473 (inactive),1.1e-05 (inactive),0.00527 (inactive),-14% (inactive),-34.8% (inactive)
CCC(CC)n1[nH]c(=O)c2c(C)cc(C)nc21,368,0.2% (inactive),0.4% (inactive),106,13.4% (inactive),106,-0.299 (inactive),-6.9e-05 (inactive),0.00499 (inactive),6.59% (inactive),13.6% (inactive)
CCc1ccc(Nc2cc(=O)n(C3CCCCC3)c(=O)[nH]2)cc1,385,3.9% (inactive),-8.7% (inactive),104,-1.5% (inactive),121,-0.579 (inactive),-2.4e-05 (inactive),0.00696 (inactive),-13.5% (inactive),-97.2% (inactive)
